Assay results as given in the supplement of paper PMC10498489.
The campaign covered roughly 2,300 compounds. About 330 (14%) showed activity. Only a sample is shown. Values without a mark were called inactive.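 Rule for the calls: active = median modified Z-score above 1.96; inactive = 1.96 or below.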

These molecules were tested on HepG2 Srxn1-GFP reporter cells (+30 nM CDDO-Me) (assay: Srxn1-GFP intensity median modified Z-score relative to plate median; higher = stronger NRF2 / oxidative stress reporter activation, active = hit call of the paper). Details: 10 µM; exposure time: 24h.
In short: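 HepG2 Srxn1-GFP BAC reporter cells were seeded at 20,000 per well in 96-well plates and co-exposed for 24 h to compound at 10 μM and an NRF2 activator at 30 nM, with DMSO at ≤0.1%, in three replicate plates. Cells were fixed with formaldehyde, stained with Hoechst and imaged by confocal microscopy, and cytoplasmic GFP was measured per cell, with images holding under 100 cells discarded. The reported value is the median over replicates of each plate's modified Z-score of GFP intensity. For this score, scaling used 1.4826 × median absolute deviation.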

SMILES	Srxn1-GFP intensity median modified Z-score
CN1CCN(CCCN2c3ccccc3Sc3ccc(Cl)cc32)CC1 [euspeclibcmpd249]	3.78 (active)
O=C(O)CCCCCCCCCCCCC1C=CCC1 (stereo not drawn) [euspeclibcmpd1516]	10.6 (active)
NC(Cc1ccc(O)c(O)c1)C(=O)O (stereo not drawn) [euspeclibcmpd949]	-1.39
C[C@@H]1CN(c2c(F)c(F)c3c(=O)c(C(=O)O)cn(C4CC4)c3c2F)C[C@H](C)N1 [euspeclibcmpd981]	-0.465
CCCCCCCCCCCCCCCC(=O)O[C@@H]1[C@@H](O)[C@@H](O)[C@H]([C@H](NC(=O)C2C[C@@H](CCC)CN2C)[C@H](C)Cl)O[C@@H]1SC (stereo partly drawn) [euspeclibcmpd1310]	0.0886
C[C@]12CCC(OC(=O)c3ccccc3)CC1CCc1ccccc12 (stereo partly drawn) [euspeclibcmpd2434]	0.0569
CN(Cc1cnc2[nH]c(=N)[nH]c(=N)c2n1)c1ccc(C(=O)NC(CCC(=O)O)C(=O)O)cc1 (stereo not drawn) [euspeclibcmpd190]	8.95 (active)
CN1C(=O)OC(C)(C)C1=O [euspeclibcmpd801]	-0.117
N=c1ccn(C2O[C@H](CO)[C@@H](O)[C@H]2O)c(=O)[nH]1 (stereo partly drawn) [euspeclibcmpd2152]	-0.285
CCCCC(O)c1ccccc1 (stereo not drawn) [euspeclibcmpd2082]	-0.178
COC(=O)N=c1[nH]c2ccc(C(=O)c3ccccc3)cc2[nH]1 [euspeclibcmpd378]	19.3 (active)
COc1c(O)c(C)c(C=CCCCCCCCCO)c(O)c1OC [euspeclibcmpd1216]	-0.228
CN[C@@H]1[C@H](O)[C@H](NC)[C@H]2O[C@@]3(O)C(=O)C[C@@H](C)O[C@H]3O[C@@H]2[C@H]1O [euspeclibcmpd268]	-0.125
N#CCOC(=O)c1cc(-c2ccccc2)nc2ccccc12	1.25
CC(=O)O[C@]1(C(C)=O)CCC2C3CC(C)=C4CC(=O)CC[C@]4(C)C3CC[C@@]21C (stereo partly drawn) [euspeclibcmpd178]	-0.198
CCCC[C@@H](CC)COC(=O)/C=C/c1ccc(OC)cc1 [euspeclibcmpd2186]	1.35
O=C(O)C1CC(=O)C(O)C(O)C1 (stereo not drawn) [euspeclibcmpd2407]	-0.321
C=C1c2cccc(O)c2C(=O)C2C(=O)[C@]3(O)C(=O)C(C(N)=O)C(=O)C(N(C)C)[C@@H]3[C@@H](O)[C@H]12 (stereo partly drawn) [euspeclibcmpd374]	0.0721
CC(c1ncncc1F)[C@](O)(Cn1cncn1)c1ccc(F)cc1F (stereo partly drawn) [euspeclibcmpd477]	-0.000648
CC1(C)SC2C(NC(=O)C(C(=O)O)c3ccccc3)C(=O)N2C1C(=O)O (stereo not drawn) [euspeclibcmpd2333]	0.114
COc1ccc(C=CC(=O)c2cc(O)ccc2O)cc1 [euspeclibcmpd1400]	-0.058
Cc1cc(=O)oc2cc(O)ccc12 [euspeclibcmpd929]	0.128
CC(=O)C(O)Nc1c(I)c(C(=O)NC(CO)CO)c(I)c(C(=O)NC(CO)CO)c1I (stereo not drawn) [euspeclibcmpd459]	-0.445
Oc1ccc2ccccc2c1 [euspeclibcmpd1176]	1.48

SMILES	Srxn1-GFP intensity median modified Z-score
COc1ccc2cc1Oc1ccc(cc1)C[C@H]1c3c(cc4c(c3Oc3cc5c(cc3OC)CCN(C)[C@@H]5C2)OCO4)CCN1C [euspeclibcmpd1270]	4.85 (active)
CC1=C(/C=C/C(C)=C/C=C/C(C)=C/C=C/C=C(C)/C=C/C=C(C)/C=C/C2=C(C)C(=O)CCC2(C)C)C(C)(C)CCC1=O [euspeclibcmpd1669]	-0.405
Cc1coc2c1C(=O)C(=O)c1c-2ccc2c1CCCC2(C)C [euspeclibcmpd1647]	2.22 (active)
O=C(O)C=Cc1ccc(O)c(O)c1 [euspeclibcmpd1336]	-0.408
CN(C)N=Nc1[nH]cnc1C(N)=O [euspeclibcmpd80]	60.7 (active)
O=C(Nc1ccc([N+](=O)[O-])cc1Cl)c1cc(Cl)ccc1O [euspeclibcmpd562]	2.35 (active)
COc1cc(C=CC(=O)O)ccc1O [euspeclibcmpd1346]	-0.142
CCCC(C(=O)OCCN(CC)CC)(c1ccccc1)c1ccccc1 [euspeclibcmpd434]	-0.794
CCCCOc1cc(C(=O)OCCN(CC)CC)ccc1N [euspeclibcmpd809]	16.2 (active)
CO[C@@H]1[C@@H](OC(N)=O)[C@@H](O)[C@H](Oc2ccc3c(=O)c(NC(=O)c4ccc(O)c(CC=C(C)C)c4)c(O)oc3c2C)OC1(C)C [euspeclibcmpd2334]	-0.255
Nc1ccc(S(=O)(=O)O)cc1 [euspeclibcmpd2086]	2.19 (active)
NC(=O)CN1CCCCCCC1=O	0.32
O=C(Nc1ccc(Br)cc1Cl)c1cc(Cl)ccc1O	0.489
COc1cc(OC)c2c(=O)c(O)c(-c3ccc(OC)c(OC)c3)oc2c1 [euspeclibcmpd2117]	-0.572
C[C@]12CCC3c4ccc(OC(=O)c5ccccc5)cc4CCC3C1CCC2=O (stereo partly drawn) [euspeclibcmpd2153]	-0.646
Clc1cccc(Cn2cc(-c3cnn(Cc4cccc(Cl)c4)c3)cn2)c1	1.3
O=C1CC2(CCCC2)CC(=O)N1CCCCN1CCN(c2ncccn2)CC1 [euspeclibcmpd948]	0.569
N=c1[nH]c(=S)c2nc[nH]c2[nH]1 [euspeclibcmpd292]	28.2 (active)
NC(=O)c1ccc([N+](=O)[O-])cc1Cl [euspeclibcmpd514]	-0.559
CCOC(=O)C(CCc1ccccc1)NC(C)C(=O)N1Cc2ccccc2CC1C(=O)O (stereo not drawn) [euspeclibcmpd521]	0.162
N=C(N)NC(=O)c1nc(Cl)c(=N)[nH]c1N [euspeclibcmpd18]	1.07
CC1(C)O[C@H]2CC(=O)OC[C@]23[C@H]2CC[C@@]4(C)[C@H](c5ccoc5)OC(=O)C5O[C@]54[C@]2(C)C(=O)C[C@@H]13 (stereo partly drawn) [euspeclibcmpd1497]	0.563
CON=C(C(=O)NC1C(=O)N2C(C(=O)O)=C(COC(N)=O)CSC12)c1ccco1 (stereo not drawn) [euspeclibcmpd2072]	-0.532
Cc1c[nH]c2ccccc12 [euspeclibcmpd1495]	0.0463
